Measurements taken from PubChem BioAssay AID1159580 (chemical genetic matrix, 2015).
“And” between values parts separate entries of the source, which are not always exact repeats. Equal values may be shown once. The whole screen tested about 5,500 compounds, of which about 2,000 (36%) were called active. Another 18% or so got no clear call; they are omitted. Cut-off read from the data, not from the text of the source: active = normalized growth mostly below about 0.91 (no sharp cut-off); inconclusive = no clear call, values can overlap the other calls; inactive = mostly above about 0.92. The list shows a part of the results.

Test: chemical genetic growth profiling, strain panel (AID 1159580);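 note: tested at 20 µM; growth read once vehicle control cultures reached saturation at 30 °C; 1 = growth at the plate median or of vehicle wells; lower values mean less growth of the strain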
Settings: S. cerevisiae deletion strains, growth OD

Measured: normalized growth

CN1CCN(CC(=O)N2c3ccccc3C(=O)Nc3cccnc32)CC1
inactive: locus YAL013W, strain DEP1, stronger effect = lower value 1.01 | locus YAL021C, strain ccr4, stronger effect = lower value 0.991 | locus YAL026C, strain drs2, stronger effect = lower value 1.03 | locus YAL030W, strain snc1, stronger effect = lower value 0.999 | locus YAL040C, strain CLN3, stronger effect = lower value 0.963 | locus YBL061C, strain skt5, stronger effect = lower value 1.01 | locus YBR009C, strain hhf1, stronger effect = lower value 0.999 | locus YBR021W, strain FUR4, stronger effect = lower value 1.02 | locus YBR023C, strain chs3, stronger effect = lower value 1.01 | locus YBR171W, strain sec66, stronger effect = lower value 1.02 | locus YBR229C, strain ROT2, stronger effect = lower value 1.01 | locus YBR231C, strain swc5, stronger effect = lower value 1.01 | locus YBR279W, strain paf1, stronger effect = lower value 1.01 | locus YCL011C, strain gbp2, stronger effect = lower value 1.02 | locus YCL016C, strain dcc1, stronger effect = lower value 1 | locus YCL029C, strain bik1, stronger effect = lower value 1.02 | locus YCL061C, strain MRC1 (second series), stronger effect = lower value 0.981 | locus YCL061C, strain MRC1, stronger effect = lower value 1.02 | locus YCL069W, strain vba3, stronger effect = lower value 1.03 | locus YCR088W, strain abp1, stronger effect = lower value 1.01 | locus YDL005C, strain med2, stronger effect = lower value 0.999 | locus YDL035C, strain GPR1, stronger effect = lower value 1.02 | locus YDL040C, strain nat1, stronger effect = lower value 0.992 | locus YDL074C, strain BRE1, stronger effect = lower value 1.05 | locus YDL101C, strain DUN1, stronger effect = lower value 1.02 | locus YDL134C, strain PPH21, stronger effect = lower value 0.991 | locus YDL185W, strain tfp1, stronger effect = lower value 1 | locus YDL192W, strain arf1, stronger effect = lower value 1.01 | locus YDR001C, strain nth1, stronger effect = lower value 1.01 | locus YDR069C, strain doa4, stronger effect = lower value 0.989 | locus YDR101C, strain arx1, stronger effect = lower value 1 | locus YDR137W, strain rgp1, stronger effect = lower value 1.02 | locus YDR150W, strain NUM1, stronger effect = lower value 1.01 and 1 | locus YDR159W, strain sac3, stronger effect = lower value 1.01 | locus YDR162C, strain NBP2, stronger effect = lower value 1.01 | locus YDR195W, strain ref2 0.999 | locus YDR297W, strain sur2, stronger effect = lower value 1.01 | locus YDR318W, strain mcm21, stronger effect = lower value 1.02 | locus YDR334W, strain swr1, stronger effect = lower value 1.04 | locus YDR335W, strain msn5, stronger effect = lower value 1.04 | locus YDR363W, strain ESC2, stronger effect = lower value 1.02 | locus YDR388W, stronger effect = lower value 1.02 | locus YDR392W, strain spt3, stronger effect = lower value 1.01 | locus YDR502C, strain sam2, stronger effect = lower value 1.02 | locus YEL003W, strain gim4, stronger effect = lower value 1.01 | locus YEL037C, strain rad23, stronger effect = lower value 1.01 | locus YEL061C, strain CIN8 (second series), stronger effect = lower value 1.03 | locus YEL061C, strain CIN8, stronger effect = lower value 1.01 | locus YER002W, strain NOP16, stronger effect = lower value 0.986 | locus YER015W, strain faa2, stronger effect = lower value 1.02 | locus YER016W, strain bim1, stronger effect = lower value 0.997 | locus YER110C, stronger effect = lower value 1.02 | locus YER111C, strain swi4, stronger effect = lower value 1.02 | locus YER155C, strain BEM2 (second series), stronger effect = lower value 1.08 | locus YER155C, strain BEM2, stronger effect = lower value 1.01 | locus YER167W, strain BCK2, stronger effect = lower value 1.02 | locus YFR010W, strain ubp6, stronger effect = lower value 1.02 | locus YGL078C, strain dbp3, stronger effect = lower value 1.01 | locus YGL086W, strain mad1, stronger effect = lower value 1.01 | locus YGL167C, strain pmr1, stronger effect = lower value 1.01 | locus YGL173C, strain kem1, stronger effect = lower value 1.06 | locus YGL227W, strain vid30, stronger effect = lower value 1.02 | locus YGL240W, strain doc1, stronger effect = lower value 1.02 | locus YGL248W, strain PDE1, stronger effect = lower value 1.01 | locus YGL253W, strain hxk2, stronger effect = lower value 1.01 | locus YGR078C, strain PAC10, stronger effect = lower value 1.02 | locus YGR135W, strain pre9, stronger effect = lower value 1.01 | locus YGR229C, strain SMI1, stronger effect = lower value 1.01 and 0.968 | locus YGR252W, strain gcn5, stronger effect = lower value 0.995 | locus YHR013C, strain ard1, stronger effect = lower value 1.03 | locus YHR027C, strain rpn1, stronger effect = lower value 1.01 | locus YHR030C, strain SLT2, stronger effect = lower value 1.01 and 0.978 | locus YHR079C, strain IRE1 (second series), stronger effect = lower value 1.02 | locus YHR079C, strain IRE1, stronger effect = lower value 0.986 | locus YHR094C, strain hxt1, stronger effect = lower value 1.02 | locus YHR129C, strain ARP1, stronger effect = lower value 0.995 | locus YHR142W, strain chs7, stronger effect = lower value 1.04 | locus YHR200W, strain rpn10, stronger effect = lower value 1.01 | locus YIL066C, strain RNR3, stronger effect = lower value 1.01 | locus YIL073C, strain SPO22, stronger effect = lower value 1.02 | locus YIL125W, strain kgd1, stronger effect = lower value 1.01 | locus YIR030C, strain dcg1, stronger effect = lower value 1.01 | locus YJL092W, strain hpr5, stronger effect = lower value 1.02 | locus YJL095W, strain BCK1 (second series), stronger effect = lower value 0.991 | locus YJL095W, strain BCK1, stronger effect = lower value 1.04 and 0.99 | locus YJL115W, strain asf1, stronger effect = lower value 1.01 | locus YJL129C, strain trk1, stronger effect = lower value 1.03 | locus YJL134W, strain LCB3, stronger effect = lower value 1.01 | locus YJL154C, strain vps35, stronger effect = lower value 1.01 | locus YJL164C, strain tpk1, stronger effect = lower value 1.01 | locus YJL166W, strain qcr8, stronger effect = lower value 1.03 | locus YJL168C, strain set2, stronger effect = lower value 1.02 | locus YJL187C, strain SWE1 (second series), stronger effect = lower value 1.01 | locus YJR043C, strain POL32, stronger effect = lower value 1.01 | locus YJR066W, strain TOR1, stronger effect = lower value 0.926
